Reference: PubChem BioAssay (Tox21)
“And” between values parts separate entries of the source, which are not always exact repeats. Identical values can stand only once. Records with an inconclusive call do not appear. A call without a number means that no potency is given here. More than one record can exist for a structure, and the calls need not agree. The source made the active and inactive calls. Unless noted, the call rests on the fitted dose curve.

Columns and labels:
[1] = qHTS assay to identify small molecule agonists of the sonic hedgehog signaling (Shh) pathway (AID 1259368); further: nearly all actives have a fitted effect of over 15% in size; further: potency means the concentration at half of the fitted maximal effect
Procedure, shortened: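 NIH/3T3-derived 3T3Gli1-Luc cells with stably integrated Gli1-driven firefly luciferase, 2,000 cells/well, compounds added after 4 hr. Incubated 24 hr at 37C, 5% CO2; luminescence read after 30 min with luciferase reagent at room temperature.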

[2] = qHTS assay to identify small molecule antagonists of the sonic hedgehog signaling (Shh) pathway (AID 1259369); further: nearly all actives have a fitted effect of over 45% in size; further: potency means the concentration at half of the fitted maximal effect
Procedure, shortened: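 NIH/3T3-derived Gli1-Luc reporter cells plated 4 h, dosed with compound, then stimulated with conditioned medium for 24 h at 37 C. Firefly luciferase luminescence read after 30 min with detection reagent at room temperature.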

[3] = biological target: Estrogen receptor beta (Homo sapiens) (UniProt Q92731); assay: qHTS assay to identify small molecule agonists of the estrogen receptor beta (ER-beta) signaling pathway (AID 1259377; active means well fitted activation curve with a large enough effect in the signal ratio in the repeat runs, not every such curve was filed as active; the % refers to the signal ratio)
Procedure, shortened: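 Beta-lactamase reporter readout: fluorescence of LiveBLAzer B/G FRET substrate after 2 h at room temperature, following 16 h compound treatment of ER-beta-UAS-bla HEK293T cells at 37C in 2% charcoal-stripped FBS medium.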

[4] = biological target: Estrogen receptor beta (Homo sapiens) (UniProt Q92731); assay: qHTS assay to identify small molecule antagonists of the estrogen receptor beta (ER-beta) signaling pathway (AID 1259378; active means well fitted inhibition curve with a large enough effect in the signal ratio in the repeat runs, not every such curve was filed as active; the % refers to the signal ratio; further: potency means the concentration at half of the fitted maximal effect)
Procedure, shortened: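 Antagonist mode: compounds added to beta-lactamase reporter HEK293T ER-beta-UAS cells stimulated with E2 (1nM final), 16 hr at 37C. LiveBLAzer B/G FRET substrate, 2 hours room temperature, fluorescence read-out.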

[5] = qHTS assay to identify small molecule agonists of the androgen receptor (AR) signaling pathway in the presence of an antagonist - cell viability counter screen (AID 1259379; active means well fitted curve in the direction sought with a large enough effect in the repeat runs; an effect the other way counts as inactive or inconclusive; further: nearly all actives have a fitted effect of over 25% in size; further: potency means the concentration at half of the fitted maximal effect)
Procedure, shortened: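 MDA-kb2 cells (MMTV-luciferase, AR/GR), 3,000/well, 5 h attachment, then 3.0 µM nilutamide (final) and compounds at 15 concentrations. Viability by CellTiter-Fluor fluorescence after 16 h at 37 °C, 0% CO2, in the reporter wells.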

[6] = biological target: Estrogen receptor (Homo sapiens) (UniProt P03372); assay: qHTS assay to identify small molecule agonists of the estrogen receptor alpha (ER-alpha) signaling pathway in the presence of an antagonist (AID 1259383); further: nearly all actives have a fitted effect of over 15% in size; further: potency means the concentration at half of the fitted maximal effect; on activation: top concentration of the series differs between compounds
Procedure, shortened: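 VM7Luc4E2 cells express endogenous full-length ER-alpha with an ERE-luciferase reporter and were hormone-deprived for 5 days. Compounds at 15 concentrations were added with 10.0nM ICI-182,780 for 22hr at 37C. Luminescence was read with ONE-Glo.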

[7] = qHTS assay to identify small molecule agonists or antagonists of the thyroid stimulating hormone receptor (TSHR) signaling pathway - wild type cell line counter screen (AID 1259384)
Procedure, shortened: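 Counter screen in untransfected Hek293: compounds (15-point titration, triplicate) plus phosphodiesterase inhibitor Ro20-1724 added after 18 h plating; 30 min RT. Intracellular cAMP via competitive d2/cryptate immunoassay, 1 h incubation.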

[8] = qHTS assay to identify small molecule agonists of the estrogen receptor beta (ER-beta) signaling pathway - cell viability counter screen (AID 1259380; active means well fitted curve in the direction sought with a large enough effect in the repeat runs; an effect the other way counts as inactive or inconclusive; further: nearly all actives have a fitted effect of over 30% in size; further: potency means the concentration at half of the fitted maximal effect)
Procedure, shortened: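 ER-beta-UAS-bla HEK293T cells in medium with 2% charcoal-stripped FBS, pre-incubated 6 hr, then treated 16 hr at 37C. Cytotoxicity read in the same wells by CellTiter-Glo luminescence after 30 min at room temperature.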

[9] = biological target: Androgen receptor (Homo sapiens) (UniProt P10275); assay: qHTS assay to identify small molecule agonists of the androgen receptor (AR) signaling pathway in the presence of an antagonist (AID 1259381); further: nearly all actives have a fitted effect of over 15% in size
Procedure, shortened: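 MDA-kb2 cells carrying MMTV-luciferase (AR/GR responsive), 3,000 cells/well, co-treated with 3.0 uM nilutamide final. Compounds at 15 concentrations, 16 hr at 37C without CO2. Luciferase luminescence read after 30 min with ONE-Glo.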

[10] = qHTS assay to identify small molecule antagonists of the estrogen receptor beta (ER-beta) signaling pathway - cell viability counter screen (AID 1259382; active means well fitted curve in the direction sought with a large enough effect in the repeat runs; an effect the other way counts as inactive or inconclusive;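 further: HEK293T cells carrying ER-beta-UAS-bla reporter stimulated with estradiol; series mostly up to about 92 µM; nearly all actives have a fitted effect of over 55% in size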)
Procedure, shortened: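 ER-beta-UAS-bla HEK293T cells in 2% charcoal-stripped FBS medium, treated with compound plus 1 nM 17-beta-estradiol for 16 h at 37C. Viability read by CellTiter-Glo luminescence after 30 min at room temperature in the same wells.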

Chain of Androgen receptor (Homo sapiens) (P10275 whole entry, looked up): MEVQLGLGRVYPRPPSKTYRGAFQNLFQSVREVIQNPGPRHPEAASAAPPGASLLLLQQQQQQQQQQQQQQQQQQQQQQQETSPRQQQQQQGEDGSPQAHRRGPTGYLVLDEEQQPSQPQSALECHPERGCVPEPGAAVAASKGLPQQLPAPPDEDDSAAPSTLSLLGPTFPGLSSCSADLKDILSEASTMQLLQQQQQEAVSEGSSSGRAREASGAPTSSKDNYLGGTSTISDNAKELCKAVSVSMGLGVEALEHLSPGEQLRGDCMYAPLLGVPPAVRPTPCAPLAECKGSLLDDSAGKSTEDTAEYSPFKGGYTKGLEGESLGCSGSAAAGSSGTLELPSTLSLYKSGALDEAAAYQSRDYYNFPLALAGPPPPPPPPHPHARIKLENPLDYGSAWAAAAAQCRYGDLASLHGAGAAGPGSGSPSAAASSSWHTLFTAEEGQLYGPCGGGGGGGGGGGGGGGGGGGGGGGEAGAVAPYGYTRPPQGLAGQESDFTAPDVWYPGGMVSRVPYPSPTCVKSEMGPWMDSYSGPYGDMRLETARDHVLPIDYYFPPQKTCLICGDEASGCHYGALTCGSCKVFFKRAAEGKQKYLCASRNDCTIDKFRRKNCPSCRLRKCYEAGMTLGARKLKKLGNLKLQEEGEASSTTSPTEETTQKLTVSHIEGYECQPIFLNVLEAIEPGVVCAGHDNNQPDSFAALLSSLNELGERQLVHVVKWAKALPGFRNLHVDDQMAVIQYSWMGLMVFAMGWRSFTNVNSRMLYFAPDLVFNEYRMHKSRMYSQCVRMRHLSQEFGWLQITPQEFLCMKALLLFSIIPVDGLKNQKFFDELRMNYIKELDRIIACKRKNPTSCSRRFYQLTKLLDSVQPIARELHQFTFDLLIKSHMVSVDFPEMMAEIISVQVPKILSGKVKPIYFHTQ
Chain of Estrogen receptor (Homo sapiens) (P03372 whole entry, looked up): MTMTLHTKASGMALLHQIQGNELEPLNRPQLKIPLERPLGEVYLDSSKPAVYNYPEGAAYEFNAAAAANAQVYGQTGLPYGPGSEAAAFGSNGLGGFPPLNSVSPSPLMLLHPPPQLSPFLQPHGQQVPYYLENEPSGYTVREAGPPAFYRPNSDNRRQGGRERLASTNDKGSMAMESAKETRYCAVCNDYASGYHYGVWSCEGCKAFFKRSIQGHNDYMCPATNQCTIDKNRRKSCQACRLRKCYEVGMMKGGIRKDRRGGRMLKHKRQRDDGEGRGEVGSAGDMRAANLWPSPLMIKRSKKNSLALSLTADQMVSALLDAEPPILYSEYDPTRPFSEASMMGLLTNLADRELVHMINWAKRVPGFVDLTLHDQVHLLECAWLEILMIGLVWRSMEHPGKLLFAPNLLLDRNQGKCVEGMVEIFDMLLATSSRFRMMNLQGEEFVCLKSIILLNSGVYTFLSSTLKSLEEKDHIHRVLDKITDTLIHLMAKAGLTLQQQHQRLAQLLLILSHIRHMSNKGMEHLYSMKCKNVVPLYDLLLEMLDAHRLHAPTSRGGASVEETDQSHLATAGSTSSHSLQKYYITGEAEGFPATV
Chain of Estrogen receptor beta (Homo sapiens) (Q92731 whole entry, looked up): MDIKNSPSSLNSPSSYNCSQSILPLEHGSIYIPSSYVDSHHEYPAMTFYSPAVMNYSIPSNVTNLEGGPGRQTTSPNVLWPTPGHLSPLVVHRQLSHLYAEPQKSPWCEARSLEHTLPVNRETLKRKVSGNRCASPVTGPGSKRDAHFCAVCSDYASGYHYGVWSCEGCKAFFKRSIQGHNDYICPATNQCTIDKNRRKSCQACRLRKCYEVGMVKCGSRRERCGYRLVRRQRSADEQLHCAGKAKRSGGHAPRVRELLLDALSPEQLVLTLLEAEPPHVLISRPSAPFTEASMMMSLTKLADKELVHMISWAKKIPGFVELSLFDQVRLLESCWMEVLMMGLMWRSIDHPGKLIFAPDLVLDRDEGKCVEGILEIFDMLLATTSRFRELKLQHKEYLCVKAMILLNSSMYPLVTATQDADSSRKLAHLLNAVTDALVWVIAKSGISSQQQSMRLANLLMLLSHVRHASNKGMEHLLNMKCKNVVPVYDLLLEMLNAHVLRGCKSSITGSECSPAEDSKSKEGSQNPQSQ

| SMILES | Potency [1] | Potency [2] | Potency [3] | Potency [4] | Potency [5] | Potency [6] | outcome [7] | Potency [8] | Potency [9] | Potency [10] |
| --- | --- | --- | --- | --- | --- | --- | --- | --- | --- | --- |
| C[C@H]1CNCCc2ccc(Cl)cc21 | inactive | inactive | inactive | inactive | inactive | inactive | – | – | – | – |
| O=C(O)c1ccccc1C(=O)Nc1cccc2ccccc12 | inactive | inactive | inactive | inactive | inactive | – | inactive | – | – | – |
| Nc1ccc([N+](=O)[O-])cc1[N+](=O)[O-] | inactive | inactive | inactive | inactive | – | inactive | inactive | inactive | inactive | inactive |
| CCOc1ccc(C(C)(C)COCc2cccc(Oc3ccccc3)c2)cc1 | inactive | inactive | inactive | inactive | inactive | inactive | inactive | – | – | inactive |
| CC[C@H]1C[C@H]2[C@@H]3CCC4=CC(=O)CC[C@@H]4[C@H]3CC[C@]2(C)[C@H]1O | inactive | inactive | inactive | – | inactive | inactive | inactive | inactive | – | inactive |
| COC(=O)C(Cl)C(=O)OC | inactive | inactive | inactive | inactive | – | inactive | – | inactive | – | inactive |
| OC(c1ccc(Cl)cc1)(c1ccc(Cl)cc1)c1cccnc1 | inactive | 30.6 µM (active) | inactive | 38.6 µM (active) | – | inactive | inactive | inactive | inactive | inactive |
| Clc1ccc(C2(Cn3cncn3)CC(Br)CO2)c(Cl)c1 (centres undefined) | inactive | inactive | inactive | – | inactive | inactive | – | inactive | – | inactive |
| CCCCOC(=O)c1ccccc1C(=O)OCc1ccccc1 | inactive | inactive and 19.3 µM (active) | inactive | 6.1 µM (active) and 9.15 µM (active) | inactive | – | inactive | – | – | inactive |
| C=CCN1CC[C@]23c4c5ccc(O)c4O[C@H]2C(=O)CC[C@@]3(O)[C@H]1C5 | inactive | inactive | inactive | – | inactive | – | inactive | inactive | – | inactive |
| O=C(NCc1cccnc1)Nc1ccc([N+](=O)[O-])cc1 | inactive | inactive | inactive | inactive | inactive | inactive | inactive | – | – | inactive |
| COCC(C)N(C(=O)CCl)c1c(C)csc1C (centres undefined) | inactive | 30.6 µM (active) | inactive | – | inactive | inactive | – | inactive | – | inactive |
| CCCCc1c(C)nc(NCC)nc1OS(=O)(=O)N(C)C | inactive | 61.1 µM (active) | inactive | – | inactive | inactive | inactive | inactive | – | inactive |
| CC(C)(C)c1cc([N+](=O)[O-])cc([N+](=O)[O-])c1O | inactive | 6.84 µM (active) | inactive | – | 15.3 µM (active) | – | inactive | – | – | inactive |
| NS(=O)(=O)C(F)(F)C(F)(F)C(F)(F)C(F)(F)C(F)(F)C(F)(F)C(F)(F)C(F)(F)F | inactive | inactive | inactive | – | inactive | inactive | inactive | 68.6 µM (active) | inactive | – |
| O=S(=O)(O)C(F)(F)C(F)(F)C(F)(F)C(F)(F)F | inactive | 57.8 µM (active) | inactive | – | inactive | 0.578 µM (active) | – | inactive | – | inactive |
| CN(C)c1ccc(N(C)C)cc1 | 24.4 µM (active) | inactive | inactive | – | inactive | inactive | inactive | – | – | – |
| S=C=NCc1ccccc1 | inactive | inactive | inactive | 49.1 µM (active) | – | – | inactive | – | inactive | inactive |
| CCc1ccc(C(=O)NN(C(=O)c2cc(C)cc(C)c2)C(C)(C)C)cc1 | inactive | inactive | inactive | – | inactive | inactive | inactive | inactive | – | inactive |
| Clc1cc(Cl)c(Cl)c(Cl)c1 | inactive | inactive | – | – | inactive | inactive | – | inactive | – | inactive |
| Cl/C=C\Cl | inactive | inactive | – | – | inactive | inactive | – | inactive | – | inactive |
| CCCCN(N=O)C(=N)N[N+](=O)[O-] | inactive | 27.9 µM (active) | – | – | inactive | – | – | inactive | inactive | inactive |
| CO/N=C(/C(=O)OC)c1ccccc1COc1ccccc1C | inactive | 4.33 µM (active) | – | – | 54.5 µM (active) | inactive | inactive | 15.4 µM (active) | inactive | inactive |
| CCOc1nc(F)cc2nc(S(=O)(=O)Nc3c(Cl)cccc3Cl)nn12 | inactive | inactive | – | inactive | inactive | inactive | inactive | inactive | – | inactive |
| CC(=O)NC1CCSC1=O (centres undefined) | inactive | inactive | – | – | inactive | inactive | inactive | inactive | inactive | inactive |
| CCn1cc[n+](C)c1 | inactive | inactive and 19.3 µM (active) and 38.8 µM (active) | – | – | inactive and 27.6 µM (active) | – | – | inactive | – | inactive |
| O=C(CCl)c1ccc(Cl)cc1Cl | inactive | 5.96 µM (active) | – | – | inactive and 29.8 µM (active) | inactive | inactive | 38.4 µM (active) and 18.8 µM (active) | inactive | – |
| BrCC(Br)C1CCC(Br)C(Br)C1 (centres undefined) | inactive | inactive | – | – | inactive | – | – | inactive | – | inactive |
| O=NN1CCNCC1 | inactive | inactive | – | – | inactive | inactive | – | inactive | – | inactive |
